Source: PubChem BioAssay
Where “and” joins values, the source holds several entries; their conditions need not be identical. Identical values can stand only once. Calls of active or inactive are those of the source. No rule for the calls is given here.

Test: Brca1-Bard1 BiLC signal decrease – luminescence, single concentration, counter-screen for Mdm2/MdmX interaction inhibitor project, confirmation (AID 504668)
Details: Brca1/Bard1 bimolecular luciferase complementation counterscreen, at 8 µM, stronger effect = higher value

## C=CCc1cccc(/C=N/NC(=O)CNc2ccccc2OC)c1O
  inhibition: 28.3% (active)

## Oc1c(C(c2ccc(Cl)cc2)N2CCCC2)cc(Cl)c2cccnc12 (stereo not given)
  inhibition: 32.9% (active)

## CCOc1ccc(OCc2ccc(C(=O)NN=Cc3ccc[nH]3)cc2)cc1
  inhibition: 28% (active)

## CSc1nc2nccc(/C=C\c3ccccc3)n2n1
  inhibition: 23.7% (active)

## Oc1ccc(N=Nc2ccc3c(c2)OCCO3)c2ncccc12
  inhibition: 26.2% (active)

## Cn1nnnc1Sc1ncnc2scc(-c3ccccc3Br)c12
  inhibition: 25% (active)

## COC(=O)c1ccc(Sc2nnnn2-c2ccccc2)c([N+](=O)[O-])c1
  inhibition: 23% (active)

## O=C(/C=C/c1ccc2ccccc2n1)N1CCN(S(=O)(=O)c2ccccc2F)CC1
  inhibition: 25.5% (active)

## CCC(=O)NC(c1ccc(C)cc1)c1cc(Cl)c2cccnc2c1O (stereo not given)
  inhibition: 23.8% (active)

## CN(C)CCCNC(=O)/C(=C\c1ccc(-c2ccc(Br)cc2)o1)NC(=O)c1ccccc1
  inhibition: 29.2% (active)

## CCOc1cc(/C=N/NC(=O)Cc2ccc(C(F)(F)F)cc2[N+](=O)[O-])c(Br)cc1OC
  inhibition: 30.8% (active)

## CCCCCCCCCn1ccc(=N)cc1
  inhibition: 23.6% (active)

## CC(Oc1ccc(Br)cc1)C(=O)Nc1nc(-c2ccccn2)cs1 (stereo not given)
  inhibition: 35.4% (active)

## CCN1/C(=C/C=C/c2oc3ccc4ccccc4c3[n+]2CC)Oc2ccc3ccccc3c21
  inhibition: 28.6% (active)

## COc1ccc(-c2nc(CN3CCN(c4cc(C)nc(C)c4)CC3)c(C)o2)c2ccccc12
  inhibition: 34.4% (active)

## CCCN(CCC)c1nc(-c2ccccn2)nc2ccccc12
  inhibition: 24.6% (active)

## CC(=O)/C(C#N)=C1\NC(=O)C(Cc2ccc(C)c(C)c2)S1 (stereo not given)
  inhibition: 32.1% (active)

## Cc1c(C(=O)Nc2cccc(Cl)c2)oc2ccc(S(=O)(=O)N3CCC4(CC3)OCCO4)cc12
  inhibition: 32.3% (active)

## CCC(NC(=O)Nc1nnc(C(F)(F)F)s1)(C(F)(F)F)C(F)(F)F
  inhibition: 26.3% (active)

## COc1ccc(N/N=C/c2c(C(=O)O)ccc3ccccc23)cc1
  inhibition: 24.1% (active)

## O=C(Nc1ccc(Br)c(C(F)(F)F)c1)c1ccc(C(F)(F)F)cc1
  inhibition: 28.7% (active)

## CN(CC1CCCO1)S(=O)(=O)c1ccc(C(=O)Nc2nc(-c3ccccn3)cs2)cc1 (stereo not given)
  inhibition: 27.4% (active)

## CCC(C)n1c(=O)c(C(=O)Nc2ccccc2S(N)(=O)=O)c(O)c2ccccc21 (stereo not given)
  inhibition: 30.8% (active)

## COc1ccc(C)cc1Nc1n[n+](-c2ccccc2)c(-c2c(OC)ccc3ccccc23)s1
  inhibition: 29% (active)

## CCSc1nsc(NC(=O)Nc2cccc(F)c2)n1
  inhibition: 26.2% (active)

## O=C(CCCN1C(=O)/C(=C\c2cccs2)SC1=S)Nc1cccnc1
  inhibition: 25.5% (active)

## O=C(Oc1c(Cl)cc(Cl)c2cccnc12)c1cccs1
  inhibition: 32.1% (active)

## COc1ccc2cc1Oc1ccc(cc1)C[C@H]1c3c(cc4c(c3Oc3cc5c(cc3OC)CCN(C)[C@@H]5C2)OCO4)CCN1C
  inhibition: 31.6% (active)

## C1CCC(C(CC2CCCCN2)C2CCCCC2)CC1 (stereo not given)
  inhibition: 35.2% (active) and 23.8% (active)

## CC(C)Cc1nc(Nc2ccc(S(=O)(=O)N3CCCC3)cc2)c2nnn(Cc3ccccc3)c2n1
  inhibition: 24.1% (active)

## Cc1ccc(O)c(N=Nc2nccs2)c1
  inhibition: 23.2% (active)

## CCOC(=O)c1cnc(-n2nc(C)cc2C)nc1NC1CCCCC1
  inhibition: 30.1% (active)

## Cc1cc(Br)cc(/C=N/NC(=O)c2ccc3c(c2)OCO3)c1O
  inhibition: 33% (active)

## O=C(CCCl)Nc1nc2c(s1)CCc1ccccc1-2
  inhibition: 24.6% (active)

## O=C(N/N=C(\Cc1ncc[nH]1)c1ccccc1)c1ccncc1
  inhibition: 30.3% (active)

## CCCCCCCCn1c2c(c(=N)c3ccccc31)CCC2
  inhibition: 27.2% (active)

## C=C1C(O)[C@@H]2O[C@]3(CC[C@H](/C=C/C(C)[C@@H]4CC(C)=CC5(O[C@H](C[C@@](C)(O)CO)CCC5O)O4)O3)CC[C@H]2O[C@@H]1C(O)CC(C)[C@H]1OC2(CCCCO2)CCC1C (stereo not given in full)
  inhibition: 33.4% (active)

## Cc1nnsc1C(=O)N/N=C/c1ccc2ccccc2c1O
  inhibition: 30.1% (active)

## Cc1cc(SC#N)cc(C)c1NC(=O)CCl
  inhibition: 33.8% (active)

## c1ccc(-c2noc(-c3ccc4ccccc4c3)n2)nc1
  inhibition: 27% (active)
